Source: PubChem (National Center for Advancing Translational Sciences (NCATS))
RECQ1 helicase – qHTS Assay for Inhibitors of RecQ-Like Dna Helicase 1 (RECQ1) | Potency, µM (titrated, usually from 57.3 µM), for inactives: at the top dose activity, negative = inhibition, actives largely listed as inhibitors | RECQ1 DNA unwinding, red fluorescence kinetic read | ATP-dependent DNA helicase Q1 (Homo sapiens), P46063 | hit rate 0.54% among 240,000;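 also: plate controls were vehicle for no effect and no enzyme for full effect; nearly all actives have a fitted effect of over 30% in size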
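RECQ1T1 50 nM; forked duplex (20 bp + 30-nt ss tails) 200 nM, ATP 2 mM final; pH 8.0, 2 mM MgCl2, 2.5 ug/ml poly(dI-dC); 15 min compound preincubation; discontinuous kinetic read over 2 h at RT.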
WRN helicase inh-1 – qHTS for Inhibitors of WRN Helicase | hit rate 0.46% among 360,000 | AID 651768, 2012 | Bifunctional 3'-5' exonuclease/ATP-dependent helicase WRN (Homo sapiens), Q14191 | Potency, µM (titrated, usually from 114 µM), without a hit: top-dose activity change, negative = inhibition, usual class: inhibitors | WRN helicase unwinding, fluorescent forked duplex, kinetic; also: % is scaled to controls: 0 for no effect and ±100 for the full control effect; nearly all actives have a fitted effect of over 55% in size
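Kinetic fluorescence helicase assay: unwinding of a quenched forked DNA duplex (100 nM final) with 2 mM ATP final raises red fluorescence (525/598 nm). Compounds sat 15 min at room temperature with 20 nM WRN beforehand.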
FEN1 inh-1 – qHTS Assay for the Inhibitors of Human Flap endonuclease 1 (FEN1) | P39748 | Recombinant FEN1 flap cleavage, fluorescence, 15 min | Potency, µM (doses to about 114 µM), inactives show at the highest dose activity change, negative = inhibition, hits mostly inhibitors | hit rate 0.35% among 390,000; also: % is scaled to controls: 0 for no effect and ±100 for the full control effect; nearly all actives have a fitted effect of over 65% in size
Target sequence (P39748 whole entry, looked up): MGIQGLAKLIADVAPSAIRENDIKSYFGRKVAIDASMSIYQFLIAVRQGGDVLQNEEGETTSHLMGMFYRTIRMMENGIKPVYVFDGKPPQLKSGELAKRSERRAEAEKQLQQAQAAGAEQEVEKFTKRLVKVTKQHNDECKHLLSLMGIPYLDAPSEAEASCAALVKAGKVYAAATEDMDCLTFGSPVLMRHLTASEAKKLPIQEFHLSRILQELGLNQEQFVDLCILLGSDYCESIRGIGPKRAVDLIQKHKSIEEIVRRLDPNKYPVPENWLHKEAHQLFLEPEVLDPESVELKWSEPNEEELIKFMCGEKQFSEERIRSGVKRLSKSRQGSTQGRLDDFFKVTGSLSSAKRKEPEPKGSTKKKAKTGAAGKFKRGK
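Concentration–response screening of FEN1 (10 nM): 15 min compound preincubation at room temperature, reaction started with 50 nM substrate and read at 0 and 15 min. Corrected, normalized data were fitted by a four-parameter Hill equation.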
BLM helicase inh-1 – qHTS Assay for Inhibitors of Bloom's syndrome helicase (BLM). AID 2528, 2010. Potency, µM (doses to about 56.1 µM), without a hit: at the highest dose activity change, negative = inhibition, actives largely listed as inhibitors. hit rate 0.2% among 350,000. recombinant BLM DNA unwinding, fluorescence dequenching. RecQ-like DNA helicase BLM (Homo sapiens), P54132;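 also: plate controls were vehicle for no effect and no enzyme for full effect; nearly all actives have a fitted effect of over 35% in size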
APEX1 inh – qHTS Assay for Inhibitors of the Human Apurinic/apyrimidinic Endonuclease 1 (APE1); DNA repair nuclease/redox regulator APEX1 (Homo sapiens), P27695; recombinant APE1, TAMRA/BHQ-2 abasic DNA cleavage fluorescence; Potency, µM (series often up to 65.8 µM), for inactives: at the top dose activity change, negative = inhibition, usual class: inhibitors; hit rate 0.35% among 350,000; AID 2517, 2012;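 also: plate controls were vehicle for no effect and reference inhibitor for full effect; nearly all actives have a fitted effect of over 55% in size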
Target sequence (P27695 whole entry, looked up): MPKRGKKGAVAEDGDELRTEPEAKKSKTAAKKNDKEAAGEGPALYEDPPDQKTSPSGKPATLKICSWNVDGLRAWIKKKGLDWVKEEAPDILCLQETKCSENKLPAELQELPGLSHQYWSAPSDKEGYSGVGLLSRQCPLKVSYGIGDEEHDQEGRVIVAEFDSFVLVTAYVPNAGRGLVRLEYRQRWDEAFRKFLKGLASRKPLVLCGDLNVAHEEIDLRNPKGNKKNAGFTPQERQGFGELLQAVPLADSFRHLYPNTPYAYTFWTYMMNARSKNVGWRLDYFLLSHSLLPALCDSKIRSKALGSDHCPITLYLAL
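Measures dequenching upon AP-site incision of a 5'-TAMRA/3'-BHQ-2 THF-containing duplex, 50 nM; human APE1 0.75 nM after 15 min room-temperature exposure to compound; kinetic three-point read at one-minute spacing.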
FEN1 inh-2 – qHTS Assay for the Inhibitors of FEN1: Confirmatory Assay for Cherry-picked Compounds. shares compounds with FEN1 inh-1. FEN1 flap cleavage, TAMRA/BHQ2 fluorogenic DNA substrate. Potency, µM, actives largely listed as inhibitors. hit rate 79% among 880. AID 720498, 2013; also: nearly all actives have a fitted effect of over 60% in size
WRN helicase inh-2 – qHTS for Inhibitors of WRN Helicase: Confirmatory Assay for Cherry-picked Compounds; shares compounds with WRN helicase inh-1; AID 720497, 2013; WRN helicase DNA unwinding, fluorescence kinetic; hit rate 63% among 610; Potency, µM (doses to about 57.1 µM), for inactives: top-dose activity, negative = inhibition, hits mostly inhibitors; also: nearly all actives have a fitted effect of over 65% in size
TO DNA binding – qHTS for Inhibitors of WRN Helicase: Thiazole Orange DNA Binding Counterscreen; thiazole orange DNA binding displacement, fluorescence; AID 720499, 2013; shares compounds with WRN helicase inh-1; Potency, µM (highest dose often 57.1 µM), for the others: at the highest dose activity change, negative = inhibition, most hits filed as inhibitors; hit rate 10% among 610;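 also: drop in dye fluorescence marks compound binding to DNA; % is scaled to controls: 0 for no effect and ±100 for the full control effect; nearly all actives have a fitted effect of over 60% in size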
BLM helicase inh-2 – qHTS for Inhibitors of WRN Helicase: BLM Helicase Counterscreen for WRN Inhibitors | shares compounds with WRN helicase inh-1 | Recombinant BLM helicase DNA unwinding, red fluorescence | Potency, µM (titrated, usually from 57.1 µM), for the others: top-dose activity change, negative = inhibition, hits mostly inhibitors | hit rate 60% among 610; also: nearly all actives have a fitted effect of over 60% in size
Starred values were filed as active, the others as inactive; [ ] = remark or other dose. Compounds with a hit are over-represented: about 0.87% of the library has one in this group of screens. Calls follow the shape of the dose curve; as a rule, active = well fitted curve in the direction sought with a large enough effect; inconclusive = small, poorly fitted or top-dose-only effect, or another doubt; inactive = no such curve, though single readings can be large; an effect the other way counts as inactive or inconclusive. Potency is read from the fitted curve at half-maximal effect.

c1nc(N2CCC(N3CCCC3)CC2)c2cc(-c3ccc4c(c3)OCO4)ccc2n1 was read as FEN1 inh-2 33.8*.
`O=C(COc1ccccc1C(=O)Nc1ccccc1)Nc1ccc2ccccc2c1` gave FEN1 inh-1 9.9%.
For CCc1ccc(-n2c(=O)c3ccc(C(=O)NCCc4ccccc4)cc3n(Cc3ccccc3C#N)c2=O)cc1 the results were FEN1 inh-1 31.2% and BLM helicase inh-1 0.2%.
`COc1ccc2nc3ccccc3nc2c1N` gave RECQ1 helicase -0.9%, WRN helicase inh-1 -30.1%, FEN1 inh-1 inconclusive, BLM helicase inh-1 inconclusive and APEX1 inh inconclusive.
For O=C(N/N=C/c1cccnc1)/C(=C\c1cccs1)NC(=O)c1ccccc1 the results were RECQ1 helicase -6.7%, WRN helicase inh-1 -13.4%, FEN1 inh-1 8.1%, BLM helicase inh-1 2.7% and APEX1 inh 2.9%.
Screening CCCn1c(C)nc2c(c1=O)c1nc3ccccc3nc1n2CCC1=CCCCC1 returned RECQ1 helicase inactive, WRN helicase inh-1 -10.2%, FEN1 inh-1 -8.4%, BLM helicase inh-1 -2.6% and APEX1 inh -2.5%.
For Cc1cccc(N=C2NC(=O)/C(=C/C=C/c3ccco3)S2)c1C the results were RECQ1 helicase -6.2%, WRN helicase inh-1 31.6µM*, FEN1 inh-1 44.7µM*, BLM helicase inh-1 inconclusive, APEX1 inh inconclusive, FEN1 inh-2 75.7*, WRN helicase inh-2 15.2µM*, TO DNA binding 27.1µM* and BLM helicase inh-2 8.57µM*.
`Cc1ccc(-n2c(O)c(C=Nc3ccccc3-c3n[nH]c(=S)[nH]c3=O)c3ccccc3c2=O)cc1C` gave RECQ1 helicase -6.4%, WRN helicase inh-1 79.4µM*, FEN1 inh-1 50.1µM*, BLM helicase inh-1 inconclusive, APEX1 inh -4.2% and FEN1 inh-2 67.5*.
O=C1/C(=C\c2cc([N+](=O)[O-])ccc2O)SC(=S)N1Cc1ccc(Cl)cc1 was read as WRN helicase inh-1 5.97µM*, FEN1 inh-1 22.4µM*, BLM helicase inh-1 31.6µM*, APEX1 inh inconclusive, FEN1 inh-2 37.9*, WRN helicase inh-2 5.41µM*, TO DNA binding 20.7% and BLM helicase inh-2 3.04µM*.
Cc1cccc(Cn2cc(C(=O)Nc3ccc(S(N)(=O)=O)cc3)ccc2=O)c1 was read as FEN1 inh-1 6.3% and BLM helicase inh-1 -2.4%.
Screening COc1ccc(NC(=O)CC2C(=O)N(c3cccc(OC)c3)C(=O)N2CCC2=CCCCC2)cc1 (centres undefined) returned FEN1 inh-1 -0.2% and BLM helicase inh-1 -13.0%.
Screening O=C(Cc1ccc(OCCc2ccccc2)cc1)NO returned FEN1 inh-1 3.6%.
COc1ccc2[nH]c(=O)c(-c3noc(-c4ccccc4)n3)cc2c1 was read as RECQ1 helicase -8.8%, WRN helicase inh-1 inconclusive, FEN1 inh-1 inconclusive, BLM helicase inh-1 1.0%, APEX1 inh 10.3%, WRN helicase inh-2 21.5µM*, TO DNA binding 45.1% and BLM helicase inh-2 6.07µM*.
Screening CC1(C)CC(=O)C(C(C2=C(O)CC(C)(C)CC2=O)c2ccc(O)c([N+](=O)[O-])c2)=C(O)C1 returned RECQ1 helicase 5.7%, WRN helicase inh-1 inconclusive, FEN1 inh-1 79.4µM*, BLM helicase inh-1 -1.1%, APEX1 inh -5.9%, WRN helicase inh-2 21.5µM*, TO DNA binding inconclusive and BLM helicase inh-2 -23.7%.
`Cc1cc(NC(=O)CSc2cn(CCNC(=O)c3ccccc3)c3ccccc23)no1` gave RECQ1 helicase -5.6%, WRN helicase inh-1 31.6µM*, FEN1 inh-1 31.6µM*, BLM helicase inh-1 -2.5%, APEX1 inh -4.5%, FEN1 inh-2 67.5*, WRN helicase inh-2 12.1µM*, TO DNA binding -14.3% and BLM helicase inh-2 3.41µM*.
For CCc1ccccc1NC(=O)Cn1nc(C)c2nn(-c3ccc(Cl)cc3)c(C)c2c1=O the results were FEN1 inh-1 0.6% and BLM helicase inh-1 -0.7%.
`COc1cccc2c1C(=O)c1c(O)c3c(c(O)c1C2=O)CC(O)(C(=O)CO)CC3OC1CC(N(C)C)C(O)C(C)O1` (centres undefined) gave WRN helicase inh-1 2.99µM*, FEN1 inh-1 17.8µM*, FEN1 inh-2 33.8*, WRN helicase inh-2 17.1µM*, TO DNA binding 170.9% and BLM helicase inh-2 27.1µM*.
`O=C(CSc1nc(-c2ccc(F)cc2)nc2c1Cc1ccccc1O2)Nc1cccc(C(=O)O)c1` gave RECQ1 helicase inconclusive, WRN helicase inh-1 inconclusive, FEN1 inh-1 inconclusive, BLM helicase inh-1 inconclusive, APEX1 inh 2.99µM* and FEN1 inh-2 26.9*.
CCOc1ncccc1C(=O)NNC(=O)c1cccc(S(=O)(=O)Nc2ccc(OC)cc2)c1 was read as WRN helicase inh-1 inconclusive, FEN1 inh-1 12.1%, BLM helicase inh-1 -4.3%, APEX1 inh -8.1%, WRN helicase inh-2 -23.4%, TO DNA binding -8.1% and BLM helicase inh-2 -14.1%.
`COc1ccc(-c2cc(=O)oc3c(O)c(O)ccc23)cc1` gave WRN helicase inh-1 12.6µM*, FEN1 inh-1 -12.7%, BLM helicase inh-1 10µM*, APEX1 inh 12.7%, WRN helicase inh-2 5.41µM*, TO DNA binding -4.6% and BLM helicase inh-2 3.83µM*.
Screening O=C(NN=C1CCCC1)c1ccc(O)cc1O returned WRN helicase inh-1 -0.9%[11.6 µM], FEN1 inh-1 0.7%, BLM helicase inh-1 -0.6%, APEX1 inh 40.3% and FEN1 inh-2 42.6*.
For CCOC(=O)C(C)N1C(=O)S/C(=C\c2ccc(-c3ccccc3C(=O)O)o2)C1=O (centres undefined) the results were WRN helicase inh-1 25.1µM*, FEN1 inh-1 31.6µM*, BLM helicase inh-1 -0.3%, APEX1 inh 5.97µM*, WRN helicase inh-2 15.2µM*, TO DNA binding -5.7% and BLM helicase inh-2 21.5µM*.
